One test addresses Albumin (Bos taurus) (UniProt P02769). In words: bovine serum albumin binders on microarray, profiling panel, artefact control for SMM control protein annotation, biochemical, small-molecule microarray, Alexa647 label, 635/667 nm fluorescence (AID 1118).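 Also: score merges 667 nm emission intensity and signal-to-noise per printed compound spot.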 The following applies: BSA-A647 binding, fluorescence 635 nm, higher = more signal.
Test [1] can be described thus: small-molecule microarray binders of probe aXIP, primary screen, biochemical, NeuroSMM set, 635/667 nm fluorescence (AID 1119).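 Also: probe is the protein aXip251-270 applied at 1 µg/mL to compound-printed slides; binding of probe to printed compounds measured as 667 nm fluorescence plus signal to noise.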 The following applies: higher = more signal, called active from +8 up or from −8 down.
Test [2] can be described thus: small-molecule binders of probe aNOTCH3, primary screen, biochemical, small-molecule microarray, 635/667 nm fluorescence (AID 1120).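 Also: probe is a biotin-tagged antibody raised against NOTCH3 rather than NOTCH3 protein; score merges spot fluorescence near 667 nm with spot signal to noise.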 The following applies: higher = more signal.
Test [3] is described as follows: small-molecule binders of probe aNOTCH2, primary screen, biochemical, small-molecule microarray, 635/667 nm fluorescence (AID 1121).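 Also: score merges feature fluorescence read at 667 nm with its signal to noise.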 The following applies: higher = more signal.
Test [4] addresses Carbonic anhydrase 2 (Homo sapiens) (UniProt P00918). The test can be described thus: CAII small-molecule binders, profiling panel, biochemical, small-molecule microarray, Alexa647-labelled CAII (AID 1122). To be noted: CAII-A647 binding fluorescence, higher = more signal.
Test [5] is described as follows: COS7 lysate on small-molecule microarray, probe aHis, 635 nm (AID 1123).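 Also: z-score combines 667nm fluorescence intensity with signal-to-noise per printed compound spot.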 The following applies: COS7 cell lysate, fluorescence, higher = more signal.
The nature of test [6]: compound binding in COS7 lysate, probe aLAP1, primary screen, cell lysate, small-molecule microarray (AID 1124).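 Also: lysate comes from COS7 cells expressing LAP1 and is applied at 0.3 µg/mL; score merges spot fluorescence near 667 nm with signal-to-noise over triplicate slides.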 The following applies: probe aLAP1, fluorescence, higher = more signal.
The test system of another test is Sam68 (KHDRBS1). The test can be described thus: Sam68 small-molecule binders, primary screen, biochemical, small-molecule microarray, 635 nm fluorescence (AID 1125).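 Also: score merges 667 nm channel intensity with signal to noise over triplicate slides.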 The following applies: small-molecule microarray binding, higher = more signal.
For test [7], the system named is Chordin-like protein 2 (CHRDL2). In words: CHRDL2 small-molecule binders, primary screen, biochemical, small-molecule microarray, 635 nm fluorescence (AID 1126).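 Also: printed compound slides probed with Chrdl2 protein at 4 µg/mL for 1 h at 4 C; score merges 667 nm emission intensity with signal to noise over three replicate slides.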 To be noted: small-molecule microarray binding, fluorescence 635 nm; higher = more signal.
The target of test [8] is Concanavalin-A (Canavalia ensiformis) (UniProt P02866). In words: ConA small-molecule binders, primary screen, artefact control for SMM control protein annotation, biochemical, small-molecule microarray, Alexa647 label, 635 nm (AID 1127).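 Also: z combines 667 nm emission intensity with signal-to-noise across three replicate slides.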 To be noted: ConA-A647 binding fluorescence, higher = more signal.
A short description of test [9]: anti-His antibody binders, primary screen, artefact control for SMM control protein annotation, biochemical, small-molecule microarray, 635 nm fluorescence (AID 1128).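 Also: score merges feature fluorescence with signal-to-noise for each printed compound spot.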 To be noted: anti-His Alexa647 antibody binding, higher = more signal.
Test [10] concerns Human papillomavirus type 1a E7 protein (residues 1-88). The test can be described thus: HPV1a E7 small-molecule binders, primary screen, biochemical, small-molecule microarray, residues 1-88, 635 nm (AID 1129). The following applies: small-molecule microarray binding, fluorescence 635 nm; higher = more signal.
Test [11] concerns the target Focal adhesion kinase 1 (Homo sapiens) (UniProt Q05397). The test can be described thus: small-molecule microarray binders of FAK, primary screen, biochemical, 635/667 nm fluorescence, BSA, DTT (AID 1130).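 Also: composite of spot emission at 667 nm and signal to noise over triplicate slides.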 The following applies: PTK2 binding, 635 nm fluorescence, higher = more signal.
The test system of test [12] is Fibrinogen (Alexa647-labelled). In words: fibrinogen binders on compound microarrays, profiling panel, artefact control for SMM control-protein annotation, biochemical, small-molecule microarray, 635/667 nm fluorescence (AID 1131).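 Also: z-score merges 667 nm fluorescence with per-spot signal-to-noise over triplicate slides.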 The following applies: fibrinogen-A647 binding fluorescence, higher = more signal.
The target in test [13] is Follistatin (Homo sapiens) (UniProt P19883). In words: follistatin binders on small-molecule microarrays, primary screen, biochemical, small-molecule microarray, 635/667 nm fluorescence (AID 1132). The following applies: FST binding, 635 nm fluorescence, higher = more signal.
The target in test [14] is Fibroblast growth factor 2 (Homo sapiens) (UniProt P09038). In words: FGF2 binders on small-molecule microarrays, primary screen, biochemical, small-molecule microarray, 635/667 nm fluorescence (AID 1133). To be noted: small-molecule microarray binding, FGF2, fluorescence 635/667; higher = more signal.
A short description of test [15]: mitochondrial membrane potential change in A549 cells, profiling panel, cell-based, JC-1 fluorescence, basal, 24 h, 100 nL (AID 1138).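 Also: A549 lung adenocarcinoma cells under basal conditions with no added stimulus; test concentration not given here.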 To be noted: higher = more signal.
For a further test, the system named is Lefty1. In words: Lefty1 binders on small-molecule microarrays, primary screen, biochemical, small-molecule microarray, 635/667 nm fluorescence (AID 1139). The following applies: small-molecule microarray binding, fluorescence 635/667; higher = more signal.
The test system of test [16] is wheat germ agglutinin (Triticum aestivum), Alexa647-labelled. In words: wheat germ agglutinin binders on compound microarrays, profiling panel, artefact control for SMM control-protein annotation, biochemical, small-molecule microarray, 635/667 nm fluorescence (AID 1140).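 Also: score merges 667 nm feature emission with signal to noise over triplicate slides.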 The following applies: WGA-A647 binding, 635 nm fluorescence, higher = more signal.
Test [17] addresses Luciferin 4-monooxygenase (Photinus pyralis) (UniProt P08659). The test can be described thus: firefly luciferase enzyme inhibitors, primary screen, biochemical, luminescence, purified enzyme, 2006 set (AID 1141).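 Also: cell-free assay with purified firefly luciferase at 100 ng per well in PBS; test concentration not given here.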 The following applies: SteadyGlo luminescence, 30 min, higher = more signal, called active from +8 up or from −8 down.

Among the data in PubChem BioAssay are composite z-score, composite Z-score and z-score values, retold here.

Structures are written as SMILES. Calls of active or inactive are those of the source.

Chain of Focal adhesion kinase 1 (Homo sapiens) (Q05397 whole entry, looked up): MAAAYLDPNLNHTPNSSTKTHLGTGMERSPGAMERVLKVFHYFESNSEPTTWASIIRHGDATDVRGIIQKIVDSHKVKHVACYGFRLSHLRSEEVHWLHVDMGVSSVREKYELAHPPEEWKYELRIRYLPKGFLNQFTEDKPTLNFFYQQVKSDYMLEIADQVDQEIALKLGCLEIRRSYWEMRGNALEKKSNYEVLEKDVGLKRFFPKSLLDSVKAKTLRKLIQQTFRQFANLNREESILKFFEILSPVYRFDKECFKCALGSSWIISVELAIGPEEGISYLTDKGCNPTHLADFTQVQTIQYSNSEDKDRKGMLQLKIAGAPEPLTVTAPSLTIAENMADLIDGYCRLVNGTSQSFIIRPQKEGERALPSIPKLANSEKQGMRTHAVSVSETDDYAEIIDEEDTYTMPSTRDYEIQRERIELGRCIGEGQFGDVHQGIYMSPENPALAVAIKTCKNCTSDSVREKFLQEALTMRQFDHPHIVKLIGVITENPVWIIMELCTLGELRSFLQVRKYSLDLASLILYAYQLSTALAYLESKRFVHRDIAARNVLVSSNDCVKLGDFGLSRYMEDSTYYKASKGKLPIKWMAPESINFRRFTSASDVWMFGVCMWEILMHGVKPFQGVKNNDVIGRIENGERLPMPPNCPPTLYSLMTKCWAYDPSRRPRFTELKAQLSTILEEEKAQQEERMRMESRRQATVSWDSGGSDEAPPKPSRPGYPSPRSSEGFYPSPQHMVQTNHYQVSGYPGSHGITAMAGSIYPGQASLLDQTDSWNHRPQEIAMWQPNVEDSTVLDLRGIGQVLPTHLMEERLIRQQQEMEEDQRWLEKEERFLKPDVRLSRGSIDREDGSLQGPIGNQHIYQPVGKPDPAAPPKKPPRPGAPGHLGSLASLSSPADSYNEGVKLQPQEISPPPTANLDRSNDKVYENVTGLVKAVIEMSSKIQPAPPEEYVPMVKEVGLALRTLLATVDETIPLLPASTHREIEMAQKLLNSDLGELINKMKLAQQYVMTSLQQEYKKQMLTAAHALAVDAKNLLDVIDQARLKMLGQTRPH
Chain of Luciferin 4-monooxygenase (Photinus pyralis) (P08659 whole entry, looked up): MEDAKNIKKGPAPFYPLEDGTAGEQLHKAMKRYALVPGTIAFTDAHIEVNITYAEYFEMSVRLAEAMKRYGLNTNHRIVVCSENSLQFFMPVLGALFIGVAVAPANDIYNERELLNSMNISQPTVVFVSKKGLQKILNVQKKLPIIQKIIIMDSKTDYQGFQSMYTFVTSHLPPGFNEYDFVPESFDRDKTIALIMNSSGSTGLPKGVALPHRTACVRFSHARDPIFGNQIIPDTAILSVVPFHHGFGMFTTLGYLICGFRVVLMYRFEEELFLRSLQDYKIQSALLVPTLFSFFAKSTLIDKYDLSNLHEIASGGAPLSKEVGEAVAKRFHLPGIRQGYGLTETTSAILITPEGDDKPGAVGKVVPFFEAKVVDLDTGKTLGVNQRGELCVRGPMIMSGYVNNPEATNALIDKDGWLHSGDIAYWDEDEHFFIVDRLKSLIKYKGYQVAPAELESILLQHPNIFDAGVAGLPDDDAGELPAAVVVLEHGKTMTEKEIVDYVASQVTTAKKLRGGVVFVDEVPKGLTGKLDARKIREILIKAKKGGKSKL
Chain of Follistatin (Homo sapiens) (P19883 whole entry, looked up): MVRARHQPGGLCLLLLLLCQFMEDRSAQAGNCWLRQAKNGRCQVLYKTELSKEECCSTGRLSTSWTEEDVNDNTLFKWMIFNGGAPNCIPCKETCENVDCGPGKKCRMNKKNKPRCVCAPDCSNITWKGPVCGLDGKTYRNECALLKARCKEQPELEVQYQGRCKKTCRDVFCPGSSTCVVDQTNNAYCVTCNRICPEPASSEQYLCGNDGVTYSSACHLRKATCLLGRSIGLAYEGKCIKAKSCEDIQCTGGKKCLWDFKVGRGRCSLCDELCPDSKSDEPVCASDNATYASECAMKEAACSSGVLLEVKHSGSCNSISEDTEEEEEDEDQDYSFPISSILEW
Chain of Albumin (Bos taurus) (P02769 whole entry, looked up): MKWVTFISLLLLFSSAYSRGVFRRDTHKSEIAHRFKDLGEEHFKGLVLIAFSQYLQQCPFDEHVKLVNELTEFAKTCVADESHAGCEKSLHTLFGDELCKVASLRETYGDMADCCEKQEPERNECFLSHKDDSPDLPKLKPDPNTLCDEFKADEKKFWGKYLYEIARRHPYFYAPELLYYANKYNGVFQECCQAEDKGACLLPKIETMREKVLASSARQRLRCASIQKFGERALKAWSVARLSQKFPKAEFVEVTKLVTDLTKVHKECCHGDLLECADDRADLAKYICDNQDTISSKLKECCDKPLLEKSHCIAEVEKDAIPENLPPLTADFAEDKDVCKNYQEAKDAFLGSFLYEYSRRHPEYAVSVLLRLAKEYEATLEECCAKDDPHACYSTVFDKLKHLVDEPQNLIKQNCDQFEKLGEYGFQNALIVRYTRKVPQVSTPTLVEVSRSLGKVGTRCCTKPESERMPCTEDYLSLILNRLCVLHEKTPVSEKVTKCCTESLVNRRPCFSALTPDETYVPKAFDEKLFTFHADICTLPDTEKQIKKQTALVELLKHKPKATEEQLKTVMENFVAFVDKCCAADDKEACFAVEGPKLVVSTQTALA
Chain of Fibroblast growth factor 2 (Homo sapiens) (P09038 whole entry, looked up): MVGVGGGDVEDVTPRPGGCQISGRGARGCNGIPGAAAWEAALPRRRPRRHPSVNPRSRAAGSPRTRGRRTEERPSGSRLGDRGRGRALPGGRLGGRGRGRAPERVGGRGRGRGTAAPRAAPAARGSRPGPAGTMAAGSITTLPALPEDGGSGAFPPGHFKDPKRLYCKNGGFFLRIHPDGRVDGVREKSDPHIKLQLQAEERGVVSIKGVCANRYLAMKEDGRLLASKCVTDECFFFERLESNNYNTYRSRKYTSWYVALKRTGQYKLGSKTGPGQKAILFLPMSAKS
Chain of Concanavalin-A (Canavalia ensiformis) (P02866 whole entry, looked up): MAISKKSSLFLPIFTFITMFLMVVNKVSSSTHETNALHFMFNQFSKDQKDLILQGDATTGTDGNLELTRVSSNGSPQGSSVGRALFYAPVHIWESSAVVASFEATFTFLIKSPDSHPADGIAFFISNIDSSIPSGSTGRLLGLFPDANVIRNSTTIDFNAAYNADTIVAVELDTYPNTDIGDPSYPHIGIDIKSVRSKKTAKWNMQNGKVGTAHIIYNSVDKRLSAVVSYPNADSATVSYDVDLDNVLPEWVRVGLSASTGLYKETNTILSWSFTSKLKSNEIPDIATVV

Consider `COC(=O)[C@H](C)NC(=O)CCC1CC(OC(=O)NCCc2ccc(F)cc2)CC2(CCCC(COC(=O)NCCc3ccc(Cl)cc3)O2)O1` (stereo not given in full), for which the composite z-score was -0.167 with Albumin (Bos taurus); 0.0573 in test [2]; -0.0261 in test [3]; 0.0606 in [4]; 0.925 in test [5]; 0.0391 in test [6]. Moreover, the composite z-score with Sam68 (KHDRBS1) came out at 1.07; in [7], 1.09; in [8] it was 0.925; in test [9], 0.225; in [10], 0.966; in test [11], 0.167. Moreover, the composite z-score in test [12] was 0.873; in [13], 0.646; in [14], 1.05; with Lefty1, 1.25; in test [16] it was 0.766. Further, the composite Z-score in [1] is 0.65 (inactive). Moreover, the figures for the z-score in [15] and in test [17] were 0.994 and 0.0182 (inactive), respectively.
`CCN(CC)c1ccc(N2CC=CC34O[C@@H]5/C=C\CCC(C)OC(=O)C5[C@H]3C(=O)N(CCCO)[C@@H]4C2=O)cc1` (stereo not given in full): the composite z-score with Albumin (Bos taurus) was -0.909; in test [2], -0.185; in test [3] it was -0.189; in test [4], 0.868; in test [5] it was -0.368; in [6], -0.0197. Also, the composite z-score in the test with Sam68 (KHDRBS1) was -0.383; in [7] it was -0.618; in test [8] it was -0.608; in test [9], 0.494; in test [10], -0.191; in test [11], -0.216. Further, the composite z-score in test [12] was -0.892; in test [13], -0.247; in test [14], -0.615; in the test with Lefty1, -0.784; in test [16], -0.529. The composite Z-score in [1] is 0.589 (inactive). In addition, the z-score in test [15] was 0.881; in test [17], -0.936 (inactive).
As for `CO[C@@H]1COC(=O)CC=C[C@@H](C)[C@H](OC)COC(=O)[C@H](COCc2ccccc2)NC(=O)CC=C[C@H]1C`, the composite z-score is -1.39 with Albumin (Bos taurus); -0.0584 in [2]; -0.197 in [3]; -0.654 in test [4]; -0.925 in [5]; -0.23 in [6]. Further, the composite z-score with Sam68 (KHDRBS1) is -0.978; in test [7], 1.22; in [8], -3.99; in test [9], -1.36; in test [10], -2.53; in test [11], -0.843. Further, the composite z-score in test [12] was -1.21; in test [13], 1.43; in test [14], 0.513; with Lefty1, 1.12; in [16] it was -1.13. In addition, in test [1], the composite Z-score was 0.0898 (inactive). Besides, the z-score in test [15] was -0.169; in test [17], 0.518 (inactive).
As for `CC(C)[Si]1(C(C)C)O[C@@H](c2ccccc2)c2cc(C3CC3)nc(-c3ccccc3)c21`, the composite z-score with Albumin (Bos taurus) was 0.23; in test [2] it was -0.16; in [3] it was -0.102; in test [4] it was -0.169; in [5], 0.423; in test [6], 0.202. Also, the composite z-score with Sam68 (KHDRBS1) was -0.308; in [7], 0.324; in [8], -0.77; in [9], -0.829; in test [10], -0.466; in test [11] it was -0.925. The composite z-score in [12] was 0.412; in test [13], -0.165; in [14], -0.246; with Lefty1 it was -0.198; in test [16] it was 0.105. For the same compound, the composite Z-score in test [1] was -0.773 (inactive). The z-score in test [15] was -0.271; in [17], -0.471 (inactive).
As for `Cc1cc2c(c(=O)o1)[C@H](O)[C@H]1O[C@H]1C2=O`, the composite z-score in the test with Albumin (Bos taurus) is -1.02; in [2] it was 0.255; in test [3], -0.0076; in test [4], 0.0024; in test [5] it was -0.682; in test [6], -0.106. Moreover, the composite z-score is -0.333 in the test on Sam68 (KHDRBS1); 0.26 in test [7]; -0.0383 in test [8]; -0.633 in [9]; -1.07 in [10]; -0.21 in [11]. Besides, the composite z-score was -0.236 in test [12]; 0.429 in test [13]; 0.126 in test [14]; -0.32 with Lefty1; -0.137 in [16]. In [1], the composite Z-score was -0.18 (inactive). For the same compound, the z-score is -1.23 in test [15] and -0.0074 (inactive) in test [17].
